Screening data as filed in PubChem BioAssay.
In the library only some 5.7% were active in any assay of this set; here they are far more common.
FAS TE block – inhibitors of human fatty acid synthase thioesterase domain; P49327; recombinant FAS-TE, OMFH fluorogenic substrate, fluorescence endpoint; inhibition, % at 15 µM; actives 0.67% (n = 360,000); AID 602261;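 active means compounds whose normalised, plate-corrected inhibition of enzyme fluorescence in the single-dose primary screen is 50% or more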;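 further: 0% = DMSO with enzyme and 100% = substrate without enzyme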
GRIN3A LBD mod – modulates the human NR3A ligand-binding domain | NR3A LBD differential scanning fluorimetry, Tm shift; 0% = protein alone, 100% = glycine-bound protein | Tm shift relative to glycine control, % at 25 µM | actives 2.5% (n = 340,000) | AID 1259313;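 active means melting temperature shift of at least 10% of the positive control shift, at one fixed dose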
Myeloid diff MLP – compounds promoting myeloid differentiation; calls only at 10 µM; actives 1% (n = 360,000); ER-HoxA9 myeloid progenitors, lysozyme-GFP differentiation, flow cytometry;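 active means normalized GFP-positive differentiation at or above the plate's own cutoff, the solvent-only control mean plus 3 SD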;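 further: cells exposed to compound for four days before flow analysis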
rCAG RNA binder – r(CAG) repeat RNA binding | TO-PRO-1 dye displacement fluorescence | inhibition, % at 3 µM | actives 1.3% (n = 370,000) | AID 651821;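 active means inhibition above the plate cutoff, the mean of all test compounds on that plate plus 3 SD, cut at about 35% in these data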;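 further: 0% = DMSO alone and 100% = 100 µM mitoxantrone as full dye displacement; higher means more dye released from RNA so lower well fluorescence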
MPTP block – permeability transition pore inhibition | isolated mouse mitochondria, Ca2+ swelling absorbance, 30 min | inhibition, % at 10 µM | actives 1.4% (n = 360,000) | AID 602449;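 active means inhibition of 50% or more, scaled per plate between neutral and stimulator controls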;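 further: 0% = DMSO wells given calcium and 100% = 1 mM EGTA wells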
Rh123 counter – membrane potential counter-screen of mitochondrial pore inhibitors; actives 78% (n = 5,000); isolated mitochondria, Rhodamine 123 fluorescence; inhibition, % at 10 µM; shares compounds with MPTP block; in the data active means inhibition above about 22%;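 further: 0% = DMSO vehicle and 100% = positive control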
Myeloid diff – myeloid differentiation induction. shares compounds with Myeloid diff MLP. ER-HoxA9 myeloid progenitors, GFP/Mac1 double-positive flow. calls only. actives 2% (n = 2,300). AID 651706;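 active means share of green or green-and-red cells above 9 and 9% in run 1 or 4 and 3% in run 2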
GFP autofluor – counter-screen for myeloid differentiation promoters: compound fluorescence | shares compounds with Myeloid diff MLP | ER-HoxA9 myeloid progenitors, no estrogen, GFP autofluorescence flow cytometry; vehicle wells 0%, positive control 100% | fluorescence response, % (no concentration beside the values) | actives 7.4% (n = 2,300);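 active means over 5% cells positive for green fluorescent reporter, or over 2% positive for both it and APC stain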;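 further: range taken on the double positive population between DMSO and positive control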
rCAG bind conf – r(CAG) RNA repeat binding, confirmation; shares compounds with rCAG RNA binder; TO-PRO-1 dye displacement fluorescence; actives 70% (n = 4,300); inhibition, % at 3 µM; AID 652065;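 active means inhibition above a per-plate cutoff, the mean inhibition of sample wells plus 3 SD, cut at about 35% in these data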;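 further: loss of TO-PRO-1 fluorescence as compound displaces dye from 1x1 AA loop RNA; 0% = DMSO only wells and 100% = 100 µM mitoxantrone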
DNA CAG counter – disrupts DNA CAG TO-PRO-1 complex, flagging rCAG hits; inhibition, % at 3 µM; shares compounds with rCAG RNA binder; AID 652068; actives 94% (n = 4,300); d(CAG) DNA oligo TO-PRO-1 dye displacement, fluorescence;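 active means inhibition above its plate's cutoff, the mean test-well inhibition plus 3 SD, cut at about 4.8% in these data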;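 further: 0% = DNA dye mix with DMSO and 100% = 100 µM mitoxantrone; hits displace the dye from DNA and so lower well fluorescence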
Active calls of the source: *; i = inactive; . = no result shown; + = active, no number; ! = a repeat was not active.

SMILES	FAS TE block	GRIN3A LBD mod	Myeloid diff MLP	rCAG RNA binder	MPTP block	Myeloid diff	GFP autofluor	others
COc1ccc(CCNC(=O)c2cccc(S(=O)(=O)N3CCOCC3)c2)cc1OC	-3.0	-1.2	i	-0.5	-1.0	.	.
COCCN(C(=O)COC(=O)CCC(=O)c1cccs1)c1c(N)n(Cc2ccccc2)c(=O)[nH]c1=O	-7.5	2.6	i	-4.9	-2.6	.	.
N#Cc1ccc(OCC(=O)Nc2cccc(S(=O)(=O)NC3=NCCCCC3)c2)cc1	-7.7	-1.9	i	8.0	-0.1	.	.
COc1cc(C(=O)N2CCCC(c3nc(-c4cccs4)no3)C2)cc(OC)c1OC (centres undefined)	-12.6	6.4	i	-6.0	0.7	i	1.2
CCOc1ccc(N2C(=O)/C(=C\c3ccc(OC)c(O)c3)S(=O)(=O)C2c2cccc([N+](=O)[O-])c2)cc1 (centres undefined)	-1.9	1.1	i	8.3	-3.1	.	.
COc1cccc(CN(c2ccc3c(c2)CCC3)S(=O)(=O)c2ccc(-n3cnnn3)c(OC)c2)c1	37.8	1.8	i	10.4	-0.6	.	.
O=C(CSc1nc2ccccc2s1)NNC(=S)Nc1ccc(Br)cc1	-3.8	27.2*	i	53.3*	81.9*	.	.	Rh123 counter=83.0*;rCAG bind conf=61.0*;DNA CAG counter=22.3*
CCn1c(SCC(=O)N2CCN(c3ccc(F)cc3)CC2)nc2ccccc2c1=O	14.9	2.2	i	1.3	2.2	i	0.0
O=[N+]([O-])c1ccc(O)c(/C=N/NC(=S)Nc2ccc(Cl)cc2Cl)c1	41.5	3.6	i	45.8*	96.4*	.	.	Rh123 counter=47.2*;rCAG bind conf=88.9*;DNA CAG counter=64.2*
CCN(CC(=O)Nc1c(F)cccc1F)C(=O)CCCSc1nc2ccccc2[nH]1	-5.2	.	i	1.1	-1.6	.	.
C[C@@H]1CN([C@H](C)CO)S(=O)(=O)c2ccc(Br)cc2O[C@H]1CN(C)C(=O)Nc1cccc(F)c1	-3.9	.	i	5.1	-0.2	i	0.0
COc1ccc(N2CCN(C(=O)CSc3nnc(CNc4ccccc4)o3)CC2)cc1	-4.2	-0.3	i	2.1	-1.7	i	0.7
CCCCNC(=S)NNC(=O)c1csc(C)c1	-3.6	-1.6	i	2.6	0.3	i	0.0
O=C(Nc1nnc(SCc2ccc(Cl)cc2)s1)c1ccco1	-8.4	-3.5	i	4.5	-2.3	.	.
CCC(C(=O)OCC(=O)N1C(C)CCCC1C)c1ccccc1 (centres undefined)	-7.4	-3.8	i	-9.7	-0.3	i	0.0
CNCCCOc1ccc(C)cc1OC	-3.2	-2.1	i	2.2	-0.3	i	0.3
COC(=O)[C@]1(C#N)CC(=O)N(Cc2ccc(Cl)cc2)[C@@H]1c1ccc(OC)cc1	.	.	.	2.0	.	.	.
CSc1nc(N)nc(SCC(=O)Nc2ccc(Cl)cc2)c1C#N	42.7	28.6*	i	21.9	84.8*	i	0.0	Rh123 counter=81.9*
COc1ccc(NC(=S)NC(NC(=O)C(C)C)C(Cl)(Cl)Cl)c([N+](=O)[O-])c1 (centres undefined)	-14.8	-3.3	+	9.7	5.5	i	0.8
COc1cc(/C=N/NS(=O)(=O)c2ccc(Br)cc2)ccc1O	-4.5	0.8	i	9.6	2.4	.	.
O=C(/C=C/c1ccco1)NC(=S)Nc1ccccc1	7.9	-2.9	i	11.7	0.0	.	.
O=[N+]([O-])c1ccc(Cl)c2c1C1C=CCC1C(c1ccccn1)N2 (centres undefined)	32.8	0.4	i	32.9	2.0	.	.
CN(C)S(=O)(=O)Oc1ccsc1C(=O)Nc1cccc(Cl)c1Cl	31.5	-12.8	i	8.9	1.8	i	0.3
COc1cc(NC(=O)c2cc3nc(C4CC4)cc(C(F)(F)F)n3n2)c(OC)cc1Cl	27.1	1.4	i	3.7	1.4	i	0.0
CCOC(=O)c1ccc(S(=O)(=O)N2CCC(C(=O)OCC)CC2)cc1	-8.4	1.8	i	-8.4	-0.5	.	.
SMILES	FAS TE block	GRIN3A LBD mod	Myeloid diff MLP	rCAG RNA binder	MPTP block	Myeloid diff	GFP autofluor	others
CC(C)C1O/C(=N/C(=O)Nc2ccc(Cl)c(Cl)c2)NC1=O (centres undefined)	9.3	-6.3	i	9.7	92.9*	i	0.0	Rh123 counter=91.6*
COc1cc(OC)cc(-c2noc(-c3csc([C@@H]4O[C@H](CO)[C@H](O)[C@H](O)[C@H]4O)n3)n2)c1	-6.1	.	i	1.5	-0.6	.	.
COc1ccc(Cl)cc1NC(=S)N(Cc1ccccc1C)CC1CCC(C(=O)O)CC1 (centres undefined)	3.2	-1.9	i	44.9*	-0.7	i	0.7
CN1OC[C@@H]2CN(CC3CCCCC3)[C@H](c3ccc(-c4ccc(C#N)cc4)cc3)C[C@@H]21	.	.	.	2.9	.	.	.
COC(=O)C1=C(C)N(Cc2ccccc2C(F)(F)F)C(=NCc2ccccc2C(F)(F)F)NC1c1ccc(Cl)cc1 (centres undefined)	.	.	.	3.0	.	.	.
O=C(CCc1ccccc1)N/N=C/c1cc(Br)ccc1O	44.6	-20.5	i	6.7	91.4*	i	0.3	Rh123 counter=79.8*
CN1c2ccccc2C(O)=C(C(=S)Nc2ccc(F)c(Cl)c2)S1(=O)=O	4.7	26.7*	i	81.5*	88.6*	.	.	Rh123 counter=72.4*;rCAG bind conf=71.8*;DNA CAG counter=32.2*
NNC(=O)Nc1cccc(C(F)(F)F)c1	-1.7	0.1	i	0.3	0.8	.	.
COc1ccc(N=C2NC(=O)/C(=C/c3ccco3)S2)cc1	-1.4	4.8	i	31.4	0.5	.	.
CC(C)(C)c1nc(NC(=O)Nc2ccccc2)sc1Br	24.7	2.9	i	36.2*	94.0*	.	.	Rh123 counter=80.4*;rCAG bind conf=15.6;DNA CAG counter=15.7*
COc1cc(=O)oc(C=O)c1C	.	.	.	-1.9	.	.	.
NC(=O)CSCc1nc2ccccc2s1	-2.0	0.2	i	10.3	-0.1	.	.
Cc1cccc(/C=N/NC(=O)c2ccc(NC(=O)c3ccccc3Cl)cc2)n1	-3.1	-1.4	i	2.8	-1.5	.	.
COc1ccc(-c2cc3cccc(OC)c3oc2=O)cc1	12.8	-1.1	i	5.2	0.3	.	.
CCOc1ccc(N2C(=O)CS/C2=N/NC(=O)COc2ccc3ccccc3c2)cc1	2.5	-2.1	i	5.0	1.2	i	0.9
